PubChem BioAssay (NCATS)
Results filed as inconclusive are left out. The source made the active and inactive calls. Calls come from the whole dose curve; as a rule, active = well fitted curve in the direction sought with a large enough effect; inconclusive = small, poorly fitted or top-dose-only effect, or another doubt; inactive = no such curve, though single readings can be large; an effect the other way counts as inactive or inconclusive.

Legend:
[1] = biological target: ATP-dependent 6-phosphofructokinase (Trypanosoma brucei brucei) (UniProt O15648); experiment: qHTS Assay to Find Inhibitors of T. brucei phosphofructokinase: hit validation (AID 492961);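 note: luminescence reports ADP formed as PFK phosphorylates fructose-6-phosphate with ATP; % is set by controls: 0 for no effect and ±100 for the full control effect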
Procedure, shortened: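 Compounds titrated; %activity normalized to 0x and 1x enzyme controls, curve-fitted. Readout: ADP-Glo luminescence after 45 min room-temperature reaction of 1.25 nM PFK, 0.1 mM ATP, 0.5 mM F6P, pH 8.0.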

[2] = qHTS profiling for inhibitors of Plasmodium falciparum proliferation (AID 504749); note: potency is the fitted concentration of half-maximal effect;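 for activity, negative = inhibition: 0% = DMSO vehicle and full inhibition = artemisinin control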; for all read-outs here: nearly all actives have a fitted effect of over 60% in size; conditions: P. falciparum in erythrocytes, SYBR Green DNA, 72 h; for activity, negative = inhibition: at 28.7 µM (top of the series)
Procedure, shortened: (§1)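 SYBR Green fluorescence (ex 485 nm, em 535 nm) reports parasite DNA after 72 h compound exposure of infected red cells at 0.3% parasitemia, 2.5% hematocrit; signal normalized to 0.29 uM artemisinin and vehicle wells.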

AA1029 = experiment: as above; conditions: P. falciparum in erythrocytes, SYBR Green DNA, 72 h; series mostly up to 28.7 µM
Procedure, shortened: as §1

AS120 = experiment: as above; conditions: P. falciparum in erythrocytes, SYBR Green DNA, 72 h; series mostly up to 28.7 µM
Procedure, shortened: as §1

ATS189 = experiment: as above; conditions: P. falciparum in erythrocytes, SYBR Green DNA, 72 h; series mostly up to 28.7 µM
Procedure, shortened: as §1

CP185 = experiment: as above; conditions: P. falciparum in erythrocytes, SYBR Green DNA, 72 h; series mostly up to 28.7 µM
Procedure, shortened: as §1

CP191 = experiment: as above; conditions: P. falciparum in erythrocytes, SYBR Green DNA, 72 h; series mostly up to 28.7 µM
Procedure, shortened: as §1

CP192 = experiment: as above; conditions: P. falciparum in erythrocytes, SYBR Green DNA, 72 h; series mostly up to 28.7 µM
Procedure, shortened: as §1

CP211 = experiment: as above; conditions: P. falciparum in erythrocytes, SYBR Green DNA, 72 h; series mostly up to 28.7 µM
Procedure, shortened: as §1

CP217 = experiment: as above; conditions: P. falciparum in erythrocytes, SYBR Green DNA, 72 h; series mostly up to 28.7 µM
Procedure, shortened: as §1

CP238 = experiment: as above; conditions: P. falciparum in erythrocytes, SYBR Green DNA, 72 h; series mostly up to 28.7 µM
Procedure, shortened: as §1

CP252 = experiment: as above; conditions: P. falciparum in erythrocytes, SYBR Green DNA, 72 h; series mostly up to 28.7 µM
Procedure, shortened: as §1

CP262 = experiment: as above; conditions: P. falciparum in erythrocytes, SYBR Green DNA, 72 h; series mostly up to 28.7 µM
Procedure, shortened: as §1

CP265 = experiment: as above; conditions: P. falciparum in erythrocytes, SYBR Green DNA, 72 h; series mostly up to 28.7 µM
Procedure, shortened: as §1

CP286 = experiment: as above; conditions: P. falciparum in erythrocytes, SYBR Green DNA, 72 h; series mostly up to 28.7 µM
Procedure, shortened: as §1

Dd2 = experiment: as above; conditions: P. falciparum in erythrocytes, SYBR Green DNA, 72 h; series mostly up to 28.7 µM
Procedure, shortened: as §1

ECU = experiment: as above; conditions: P. falciparum in erythrocytes, SYBR Green DNA, 72 h; series mostly up to 28.7 µM
Procedure, shortened: as §1

FAB9 = experiment: as above; conditions: P. falciparum in erythrocytes, SYBR Green DNA, 72 h; series mostly up to 28.7 µM
Procedure, shortened: as §1

HB3 = experiment: as above; conditions: P. falciparum in erythrocytes, SYBR Green DNA, 72 h; series mostly up to 28.7 µM
Procedure, shortened: as §1

N140 = experiment: as above; conditions: P. falciparum in erythrocytes, SYBR Green DNA, 72 h; series mostly up to 28.7 µM
Procedure, shortened: as §1

Chain of ATP-dependent 6-phosphofructokinase (Trypanosoma brucei brucei) (O15648 whole entry, looked up): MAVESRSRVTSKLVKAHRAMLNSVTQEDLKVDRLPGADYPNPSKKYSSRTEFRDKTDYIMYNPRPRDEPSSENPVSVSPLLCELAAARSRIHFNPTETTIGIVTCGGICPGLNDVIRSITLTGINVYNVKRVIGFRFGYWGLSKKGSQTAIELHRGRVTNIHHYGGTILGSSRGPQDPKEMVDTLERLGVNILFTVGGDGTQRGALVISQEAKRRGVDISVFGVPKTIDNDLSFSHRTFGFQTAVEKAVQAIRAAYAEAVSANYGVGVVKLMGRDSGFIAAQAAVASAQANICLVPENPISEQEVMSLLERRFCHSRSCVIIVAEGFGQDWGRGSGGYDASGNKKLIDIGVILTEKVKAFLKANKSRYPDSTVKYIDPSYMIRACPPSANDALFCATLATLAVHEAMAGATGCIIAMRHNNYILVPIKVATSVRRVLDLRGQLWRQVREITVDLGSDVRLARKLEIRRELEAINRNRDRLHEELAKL

OCC1O[C@H](O[C@H]2C(O)C(O)C(O)O[C@@H]2CO)C(O)C(O)C1O (stereo not given in full)
inactive: Potency [1] | activity, negative = inhibition ([2]; parasite line A) 7.88% | activity, negative = inhibition ([2]; parasite line B) 6.42% | Potency (AA1029) | Potency (AS120) | Potency (ATS189) | Potency (CP185) | Potency (CP191) | Potency (CP192) | Potency (CP211) | Potency (CP217) | Potency (CP238) | Potency (CP252) | Potency (CP262) | Potency (CP265) | Potency (CP286) | Potency (Dd2) | Potency (ECU) | Potency (FAB9) | Potency (HB3) | Potency (N140)

O=C1C(I)=CC(=C(c2cc(I)c(O)c(I)c2)c2ccccc2C(=O)O)C=C1I
inactive: Potency [1] | activity, negative = inhibition ([2]; parasite line A) 1.17% | activity, negative = inhibition ([2]; parasite line B) -0.638% | Potency (AA1029) | Potency (AS120) | Potency (ATS189) | Potency (CP185) | Potency (CP191) | Potency (CP192) | Potency (CP211) | Potency (CP217) | Potency (CP238) | Potency (CP252) | Potency (CP262) | Potency (CP265) | Potency (CP286) | Potency (Dd2) | Potency (ECU) | Potency (FAB9) | Potency (HB3) | Potency (N140)

NC(=O)C1CC2(NC(=O)NC2=O)c2cc(F)ccc2O1 (stereo not given)
inactive: Potency [1] | activity, negative = inhibition ([2]; parasite line A) 9.13% | activity, negative = inhibition ([2]; parasite line B) 7.45% | Potency (AA1029) | Potency (AS120) | Potency (ATS189) | Potency (CP185) | Potency (CP191) | Potency (CP192) | Potency (CP211) | Potency (CP217) | Potency (CP238) | Potency (CP252) | Potency (CP262) | Potency (CP265) | Potency (CP286) | Potency (Dd2) | Potency (ECU) | Potency (FAB9) | Potency (HB3) | Potency (N140)

O=[N+]([O-])O[C@H]1CO[C@H]2[C@@H]1OC[C@H]2O
inactive: Potency [1] | activity, negative = inhibition ([2]; parasite line A) 14.3% | activity, negative = inhibition ([2]; parasite line B) -1.17% | Potency (AA1029) | Potency (AS120) | Potency (ATS189) | Potency (CP185) | Potency (CP191) | Potency (CP192) | Potency (CP211) | Potency (CP217) | Potency (CP238) | Potency (CP252) | Potency (CP262) | Potency (CP265) | Potency (CP286) | Potency (Dd2) | Potency (ECU) | Potency (FAB9) | Potency (HB3) | Potency (N140)

NC[C@@H]1O[C@H](OC2[C@@H](CO)O[C@@H](OC3[C@H](O)[C@H](N)C[C@H](N)[C@H]3OC3O[C@H](CO)[C@@H](O)[C@H](O)[C@@H]3N)[C@H]2O)C(N)[C@H](O)[C@@H]1O (stereo not given in full)
inactive: Potency [1] | activity, negative = inhibition ([2]; parasite line A) 11.9% | activity, negative = inhibition ([2]; parasite line B) 20% | Potency (AA1029) | Potency (AS120) | Potency (ATS189) | Potency (CP185) | Potency (CP191) | Potency (CP192) | Potency (CP211) | Potency (CP217) | Potency (CP238) | Potency (CP252) | Potency (CP262) | Potency (CP265) | Potency (CP286) | Potency (Dd2) | Potency (ECU) | Potency (FAB9) | Potency (HB3) | Potency (N140)

OCC1O[C@@H](O[C@@H]2C(CO)OC(O)C(O)C2O)C(O)C(O)C1O (stereo not given in full)
inactive: Potency [1] | activity, negative = inhibition ([2]; parasite line A) 8.35% | activity, negative = inhibition ([2]; parasite line B) 4.55% | Potency (AA1029) | Potency (AS120) | Potency (ATS189) | Potency (CP185) | Potency (CP191) | Potency (CP192) | Potency (CP211) | Potency (CP217) | Potency (CP238) | Potency (CP252) | Potency (CP262) | Potency (CP265) | Potency (CP286) | Potency (Dd2) | Potency (ECU) | Potency (FAB9) | Potency (HB3) | Potency (N140)

CCCCC(=O)OCC(=O)[C@]1(O)Cc2c(O)c3c(c(O)c2[C@H](OC2CC(NC(=O)C(F)(F)F)C(O)C(C)O2)C1)C(=O)c1c(OC)cccc1C3=O (stereo not given in full)
inactive: Potency [1]
active: Potency ([2]; parasite line A) 2240 nM | Potency ([2]; parasite line B) 2510 nM | Potency (AA1029) 2000 nM | Potency (AS120) 2000 nM | Potency (ATS189) 3160 nM | Potency (CP185) 2240 nM | Potency (CP191) 2510 nM | Potency (CP192) 2390 nM | Potency (CP211) 1690 nM | Potency (CP217) 3160 nM | Potency (CP238) 2510 nM | Potency (CP252) 2510 nM | Potency (CP262) 1900 nM | Potency (CP265) 3160 nM | Potency (CP286) 1580 nM | Potency (Dd2) 2240 nM | Potency (ECU) 2510 nM | Potency (FAB9) 11200 nM | Potency (HB3) 2510 nM | Potency (N140) 2000 nM

C[n+]1c2cc(N)ccc2cc2ccc(N)cc21
inactive: Potency [1]
active: Potency ([2]; parasite line A) 398 nM | Potency ([2]; parasite line B) 1000 nM | Potency (AA1029) 708 nM | Potency (AS120) 1000 nM | Potency (ATS189) 1120 nM | Potency (CP185) 631 nM | Potency (CP191) 282 nM | Potency (CP192) 1200 nM | Potency (CP211) 953 nM | Potency (CP217) 891 nM | Potency (CP238) 708 nM | Potency (CP252) 794 nM | Potency (CP262) 1350 nM | Potency (CP265) 1260 nM | Potency (CP286) 178 nM | Potency (Dd2) 355 nM | Potency (ECU) 1260 nM | Potency (FAB9) 199 nM | Potency (HB3) 447 nM | Potency (N140) 631 nM

CN1[C@@H]2CC[C@@H]1CC(OC(=O)[C@H](CO)c1ccccc1)C2 (stereo not given in full)
inactive: Potency [1] | activity, negative = inhibition ([2]; parasite line A) 1.09% | activity, negative = inhibition ([2]; parasite line B) 2.23% | Potency (AA1029) | Potency (AS120) | Potency (ATS189) | Potency (CP185) | Potency (CP191) | Potency (CP192) | Potency (CP211) | Potency (CP217) | Potency (CP238) | Potency (CP252) | Potency (CP262) | Potency (CP265) | Potency (CP286) | Potency (Dd2) | Potency (ECU) | Potency (FAB9) | Potency (HB3) | Potency (N140)

CCCCCCCCCCCCCCCC(=O)OCC(COP(=O)(O)OCC[N+](C)(C)C)OC(=O)CCCCCCCCCCCCCCC (stereo not given)
inactive: Potency [1] | activity, negative = inhibition ([2]; parasite line A) -4.13% | activity, negative = inhibition ([2]; parasite line B) 3.84% | Potency (AA1029) | Potency (AS120) | Potency (ATS189) | Potency (CP185) | Potency (CP191) | Potency (CP192) | Potency (CP211) | Potency (CP217) | Potency (CP238) | Potency (CP252) | Potency (CP262) | Potency (CP265) | Potency (CP286) | Potency (Dd2) | Potency (ECU) | Potency (FAB9) | Potency (HB3) | Potency (N140)
